Experimental data reported in PubChem BioAssay.
Results filed as inconclusive are left out. Active and inactive are the calls of the source.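 The calls were made as follows, unless noted: active = inhibition above 54%, about 3 SD of non-fluorescent compounds; inactive = the rest.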

Key:
[1] = yeast TOR pathway RPL19A-GFP modulators, primary screen, cell-based, S. cerevisiae, multiplex flow cytometry (AID 1862; in the data active = percent of DMSO control GFP below about 86%;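 also: lower values mimic rapamycin by blocking the RPL19A rise seen in DMSO cells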); conditions: S. cerevisiae RPL19A-GFP strain, flow cytometry fluorescence, 3 h; at 10 µM; stronger effect = lower value
[2] = modulators of MEP2-GFP levels in yeast, primary screen, S. cerevisiae, multiplex flow cytometry (AID 1867;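 active = GFP response, as percent of the DMSO control, above the screen-wide mean plus 3 SD, about 139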;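 also: median GFP channel fluorescence of barcode-gated MEP2-GFP cells measured by flow cytometry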); conditions: S. cerevisiae MEP2-GFP strain, 3 h, at 10 µM, stronger effect = higher value, 100% means same as DMSO wells
[3] = modulators of CIT2-GFP expression in yeast, primary screen, S. cerevisiae, GFP fusion, multiplex flow cytometry (AID 1870;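 active = percent response above a set limit, the screen-wide mean plus 3 SD, cut at about 130% in these data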;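 also: barcoded CIT2-GFP strain pooled with four other GFP strains with rapamycin as positive control; median GFP fluorescence per well over plate mean of DMSO wells so 100% = DMSO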); conditions: 3 h, at 10 µM, stronger effect = higher value
[4] = modulators of LAP4-GFP expression in yeast, primary screen, S. cerevisiae, multiplex flow cytometry (AID 1873;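 active = GFP signal, as percent of the solvent control, above the screen mean plus 3 SD, about 149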); conditions: 3 h, at 10 µM, stronger effect = higher value
[5] = modulators of AGP1-GFP expression in yeast TOR pathway, primary screen, cell-based, multiplex flow cytometry, S. cerevisiae (AID 1887;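 active = GFP signal above the screen-wide mean plus 3 SD, that is over about 124.5% of the solvent control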;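 also: AGP1-GFP fusion strain of S. cerevisiae within a five-strain barcoded multiplex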); conditions: 3 h, at 10 µM, stronger effect = higher value
[6] = inhibitors of CD8+ T cell-vesicle binding, pilot screen, LFA-1/ICAM-1 modulator project, MLPCN validation set, flow cytometry (AID 2523;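 active = response below a set limit, under 55% cells CD8-positive and vesicle-bound, and CD8 cells' 90th-percentile brightness under 279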;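 as to vesicle binding response: mean PE anti-B7-1 fluorescence of CD8+ cells relative to row control; 100% = QL9-loaded vesicles with DMSO vehicle in the same plate row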); conditions: 2C mouse CD8+ T cells, at 7 µM, stronger effect = lower value; double positive events: measured here: CD8+/vesicle+ event percentage
[7] = target: Integrin beta-1 (Homo sapiens) + Integrin alpha-4 (Homo sapiens) (UniProt P13612+P05556); test: inhibition of HUTS-21 binding to VLA-4, pilot screen, VLA-4 allosteric modulator project, U937 cells, HUTS-21 mAb, flow cytometry, validation set (AID 2674;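 active = inhibition above 50%, about 3 SD of the validation set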;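 also: antibody binding induced by the VLA-4 ligand LDV present at three times its Kd; 0% = LDV ligand with antibody and no compound and 100% = antibody without LDV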); conditions: HUTS-21 LIBS mAb binding, at 6.7 µM, stronger effect = higher value, binding induced by LDV ligand
Integrin beta-1 (Homo sapiens) + Integrin alpha-4 (Homo sapiens), sequence (P05556 whole entry, looked up): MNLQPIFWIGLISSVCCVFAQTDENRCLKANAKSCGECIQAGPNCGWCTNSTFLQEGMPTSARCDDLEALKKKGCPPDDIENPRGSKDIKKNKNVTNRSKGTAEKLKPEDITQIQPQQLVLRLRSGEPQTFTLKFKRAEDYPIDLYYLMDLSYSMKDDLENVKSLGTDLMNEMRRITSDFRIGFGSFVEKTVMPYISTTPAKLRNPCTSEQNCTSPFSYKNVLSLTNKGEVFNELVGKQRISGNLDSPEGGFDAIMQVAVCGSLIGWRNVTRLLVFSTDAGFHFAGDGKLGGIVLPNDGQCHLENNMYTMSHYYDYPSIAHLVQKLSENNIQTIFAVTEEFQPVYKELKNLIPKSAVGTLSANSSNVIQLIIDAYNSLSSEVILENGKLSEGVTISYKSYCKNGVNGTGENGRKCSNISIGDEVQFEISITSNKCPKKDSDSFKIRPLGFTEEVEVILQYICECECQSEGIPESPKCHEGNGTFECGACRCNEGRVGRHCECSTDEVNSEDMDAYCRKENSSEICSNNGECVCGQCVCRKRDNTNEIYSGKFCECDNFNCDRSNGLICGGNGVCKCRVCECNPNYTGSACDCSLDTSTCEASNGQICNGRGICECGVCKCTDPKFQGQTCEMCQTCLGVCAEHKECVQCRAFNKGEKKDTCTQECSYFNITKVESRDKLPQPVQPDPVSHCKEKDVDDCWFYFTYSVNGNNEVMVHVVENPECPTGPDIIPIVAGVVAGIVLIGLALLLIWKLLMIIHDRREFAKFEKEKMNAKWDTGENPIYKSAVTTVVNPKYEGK
Integrin beta-1 (Homo sapiens) + Integrin alpha-4 (Homo sapiens), sequence (P13612 whole entry, looked up): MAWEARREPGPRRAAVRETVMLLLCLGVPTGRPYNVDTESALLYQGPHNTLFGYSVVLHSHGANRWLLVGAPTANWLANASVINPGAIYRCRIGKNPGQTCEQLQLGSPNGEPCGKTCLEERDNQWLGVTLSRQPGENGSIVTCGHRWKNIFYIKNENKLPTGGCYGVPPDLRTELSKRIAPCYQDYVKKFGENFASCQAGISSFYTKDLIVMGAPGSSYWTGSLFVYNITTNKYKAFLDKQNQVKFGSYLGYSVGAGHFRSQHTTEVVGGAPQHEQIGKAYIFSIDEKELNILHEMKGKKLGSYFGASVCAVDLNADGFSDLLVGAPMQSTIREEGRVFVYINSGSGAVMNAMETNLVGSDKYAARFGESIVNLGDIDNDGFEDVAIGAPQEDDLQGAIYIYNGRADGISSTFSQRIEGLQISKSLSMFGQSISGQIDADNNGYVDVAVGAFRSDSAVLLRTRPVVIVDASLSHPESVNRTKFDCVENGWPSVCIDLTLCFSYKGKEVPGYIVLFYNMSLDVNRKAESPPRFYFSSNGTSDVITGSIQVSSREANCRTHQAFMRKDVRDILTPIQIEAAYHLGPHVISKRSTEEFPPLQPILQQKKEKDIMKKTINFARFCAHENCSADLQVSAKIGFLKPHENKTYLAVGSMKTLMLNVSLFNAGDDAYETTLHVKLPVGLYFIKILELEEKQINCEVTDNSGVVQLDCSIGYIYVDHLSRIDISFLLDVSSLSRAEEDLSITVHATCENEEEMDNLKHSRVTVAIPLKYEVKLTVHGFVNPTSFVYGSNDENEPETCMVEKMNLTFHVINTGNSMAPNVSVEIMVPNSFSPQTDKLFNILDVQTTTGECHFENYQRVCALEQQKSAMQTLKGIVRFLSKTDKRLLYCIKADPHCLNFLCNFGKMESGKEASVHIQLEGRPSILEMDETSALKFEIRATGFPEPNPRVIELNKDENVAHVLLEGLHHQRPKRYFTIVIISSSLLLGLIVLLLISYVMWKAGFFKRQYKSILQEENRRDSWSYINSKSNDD

[8] = target: Beta-adrenergic receptor kinase 1 (Homo sapiens) (UniProt P25098); test: GRK2 binders displacing RNA aptamer, biochemical, validation, human GRK2, bead flow cytometry (AID 488806;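 active = aptamer binding inhibition above 30%, about 3 SD of noise from non-fluorescent compounds; inactive = inhibition at or below 30%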); conditions: bead-bound GRK2, FAM-aptamer displacement, at 10 µM, stronger effect = higher value
Beta-adrenergic receptor kinase 1 (Homo sapiens), sequence (P25098 whole entry, looked up): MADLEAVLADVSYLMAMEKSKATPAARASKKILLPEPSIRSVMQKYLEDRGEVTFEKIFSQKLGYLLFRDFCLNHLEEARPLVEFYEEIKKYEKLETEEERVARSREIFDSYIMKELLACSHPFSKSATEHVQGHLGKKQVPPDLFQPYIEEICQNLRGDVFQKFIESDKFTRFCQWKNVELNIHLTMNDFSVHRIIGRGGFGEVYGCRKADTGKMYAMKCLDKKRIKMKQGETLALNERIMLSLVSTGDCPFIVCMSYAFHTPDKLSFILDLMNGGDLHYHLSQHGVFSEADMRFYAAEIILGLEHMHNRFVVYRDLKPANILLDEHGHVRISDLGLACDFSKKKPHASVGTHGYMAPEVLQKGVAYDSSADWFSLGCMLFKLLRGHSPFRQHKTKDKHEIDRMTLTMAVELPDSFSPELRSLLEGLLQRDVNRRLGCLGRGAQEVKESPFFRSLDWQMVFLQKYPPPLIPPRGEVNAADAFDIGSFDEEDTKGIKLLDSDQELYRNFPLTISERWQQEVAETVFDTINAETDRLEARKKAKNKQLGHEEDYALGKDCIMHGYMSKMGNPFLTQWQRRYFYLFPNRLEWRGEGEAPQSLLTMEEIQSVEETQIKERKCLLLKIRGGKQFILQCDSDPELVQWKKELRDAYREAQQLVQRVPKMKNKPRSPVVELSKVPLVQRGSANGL

[9] = target: Beta-2 adrenergic receptor (Homo sapiens) (UniProt P07550); test: beta2AR agonists driving receptor internalization, pilot screen, cell-based, FAP fluorogen, flow cytometry, validation set (AID 504459;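 active = percent response above 42, roughly 3 SD of non-fluorescent test compounds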;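 also: agonist-driven loss of surface beta2AR via internalization measured by FAP dye flow cytometry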); conditions: Am2.2-beta2AR cells, FAP surface receptor flow cytometry; at 10 µM; stronger effect = higher value
Beta-2 adrenergic receptor (Homo sapiens), sequence (P07550 whole entry, looked up, the tested form may be a part): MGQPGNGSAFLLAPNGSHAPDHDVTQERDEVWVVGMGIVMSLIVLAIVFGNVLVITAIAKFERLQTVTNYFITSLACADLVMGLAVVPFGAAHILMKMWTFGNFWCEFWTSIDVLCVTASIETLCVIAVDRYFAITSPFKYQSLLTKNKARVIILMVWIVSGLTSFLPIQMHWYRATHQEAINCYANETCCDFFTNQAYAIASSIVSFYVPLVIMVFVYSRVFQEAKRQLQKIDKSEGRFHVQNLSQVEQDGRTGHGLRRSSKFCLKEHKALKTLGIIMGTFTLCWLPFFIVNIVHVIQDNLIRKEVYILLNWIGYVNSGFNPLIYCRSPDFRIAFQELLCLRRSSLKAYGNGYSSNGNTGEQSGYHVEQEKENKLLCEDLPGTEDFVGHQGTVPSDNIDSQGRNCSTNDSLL

[10] = target: AP-2 complex subunit beta (Homo sapiens) (UniProt P63010); test: inhibitors of arrestin peptide binding to AP2, pilot screen, biochemical, validation set, GST-AP2 beads, flow cytometry (AID 504541); conditions: FITC arrestin peptide, at 10 µM, stronger effect = higher value, AP2 beta2 appendage fragment, R879A mutant;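 also: AP2 carries R879A mutation and is captured from E. coli lysate; bead-bound FITC arrestin peptide fluorescence measuring arrestin peptide binding to AP2; 0% = DMSO wells and 100% = excess unlabeled arrestin peptide control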
AP-2 complex subunit beta (Homo sapiens), sequence (P63010 whole entry, looked up, the tested form may be a part, one chain of several): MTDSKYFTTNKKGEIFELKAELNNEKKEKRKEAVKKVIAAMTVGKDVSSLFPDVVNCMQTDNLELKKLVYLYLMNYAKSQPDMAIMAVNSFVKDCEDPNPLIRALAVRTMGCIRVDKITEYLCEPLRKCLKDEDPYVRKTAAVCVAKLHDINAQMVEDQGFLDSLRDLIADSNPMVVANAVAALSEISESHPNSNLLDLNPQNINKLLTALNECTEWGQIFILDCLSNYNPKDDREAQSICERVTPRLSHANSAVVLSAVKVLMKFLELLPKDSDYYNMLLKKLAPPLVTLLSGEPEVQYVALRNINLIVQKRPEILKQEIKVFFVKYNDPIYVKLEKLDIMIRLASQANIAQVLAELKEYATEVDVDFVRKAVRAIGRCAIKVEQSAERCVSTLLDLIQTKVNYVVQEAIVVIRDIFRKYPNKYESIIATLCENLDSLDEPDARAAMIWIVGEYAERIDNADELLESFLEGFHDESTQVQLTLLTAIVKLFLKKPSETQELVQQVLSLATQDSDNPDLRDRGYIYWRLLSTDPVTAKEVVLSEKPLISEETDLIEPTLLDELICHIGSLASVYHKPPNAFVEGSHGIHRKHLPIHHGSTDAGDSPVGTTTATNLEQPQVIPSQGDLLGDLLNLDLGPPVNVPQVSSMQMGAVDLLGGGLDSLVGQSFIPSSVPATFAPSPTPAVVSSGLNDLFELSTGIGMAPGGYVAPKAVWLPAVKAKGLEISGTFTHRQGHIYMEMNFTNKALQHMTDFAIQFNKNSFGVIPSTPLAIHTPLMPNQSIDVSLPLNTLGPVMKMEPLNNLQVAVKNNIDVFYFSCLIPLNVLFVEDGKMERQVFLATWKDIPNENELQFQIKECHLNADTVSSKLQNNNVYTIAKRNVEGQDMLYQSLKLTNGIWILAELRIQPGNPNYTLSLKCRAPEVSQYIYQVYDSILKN

[11] = yeast V-ATPase proton transport modulators, S. cerevisiae, pHLuorin, HTS validation (AID 504600; in the data active = response above about 15%;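 also: plate controls were DMSO for no effect and reference compound for full effect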); conditions: S. cerevisiae pHLuorin cytosolic pH, at 10 µM, stronger effect = higher value
[12] = tested on: anti-desmoglein-3 scFv antibody binding to human DSG3; test: inhibitors of anti-DSG3 scFv binding to DSG3, pilot screen, biochemical, validation compound set, bead-based, flow cytometry (AID 588368;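 active = binding below the plate cutoff, the plate median minus 3 SD, with a reading above zero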;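 also: signal is the median channel fluorescence of bead-bound GFP antibody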); conditions: Protein G beads, DSG3-Fc, scFv-GFP binding, at 10 µM, stronger effect = lower value
[13] = inhibitors of fungal efflux pumps CDR1, CDR2, MDR1, pilot screen, validation compound set, multiplex, phenotypic (AID 588506;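 active = efflux inhibition above 0.42, the validation set average plus 4 SD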;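 also: Nile Red retained in cells so higher fluorescence means more efflux inhibition; 0 = negative control wells and 1 = enniatin B 25 µM full block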); conditions: S. cerevisiae pump-expressing triplex, Nile Red efflux flow cytometry; at 10 µM; stronger effect = higher value; the pumps come from Candida albicans
[14] = target: ATP-binding cassette sub-family B member 6 (Homo sapiens) (UniProt Q9NP58); test: ABCB6 transporter inhibitors, pilot screen, K562-ABCB6 cells, flow cytometry, validation set (AID 588550;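 active = inhibition above the screen-wide mean plus 3 SD, about 51%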;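 also: 0% = DMSO wells and 100% = benzethonium chloride 70 µM positive control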); conditions: K562-ABCB6 porphyrin accumulation, 1 h, at 10 µM, stronger effect = higher value
ATP-binding cassette sub-family B member 6 (Homo sapiens), sequence (Q9NP58 whole entry, looked up): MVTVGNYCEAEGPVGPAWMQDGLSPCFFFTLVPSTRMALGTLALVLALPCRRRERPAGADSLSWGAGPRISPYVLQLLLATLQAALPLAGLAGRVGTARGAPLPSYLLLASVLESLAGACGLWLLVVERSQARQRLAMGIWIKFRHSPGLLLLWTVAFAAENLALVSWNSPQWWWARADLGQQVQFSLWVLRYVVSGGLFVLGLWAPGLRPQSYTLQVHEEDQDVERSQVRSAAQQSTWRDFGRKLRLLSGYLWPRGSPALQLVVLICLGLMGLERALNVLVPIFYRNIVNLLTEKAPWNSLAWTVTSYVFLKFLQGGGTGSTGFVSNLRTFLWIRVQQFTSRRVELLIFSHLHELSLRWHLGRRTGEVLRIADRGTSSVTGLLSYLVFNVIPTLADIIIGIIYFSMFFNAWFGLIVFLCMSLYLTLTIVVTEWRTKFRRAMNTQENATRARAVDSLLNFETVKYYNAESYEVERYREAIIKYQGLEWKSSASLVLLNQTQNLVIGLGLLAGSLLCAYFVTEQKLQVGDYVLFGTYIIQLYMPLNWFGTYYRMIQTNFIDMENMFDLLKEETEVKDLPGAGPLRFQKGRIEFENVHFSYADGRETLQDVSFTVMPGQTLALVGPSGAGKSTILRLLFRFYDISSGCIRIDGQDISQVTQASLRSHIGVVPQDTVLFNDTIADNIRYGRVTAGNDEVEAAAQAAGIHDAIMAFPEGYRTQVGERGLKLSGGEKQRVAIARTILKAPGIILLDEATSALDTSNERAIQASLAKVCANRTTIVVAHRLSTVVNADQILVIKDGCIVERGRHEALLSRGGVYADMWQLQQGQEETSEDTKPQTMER

[15] = promoters of myeloid differentiation in arrested cells, primary screen, cell-based, GFP/MAC1 double positive, flow cytometry, validation set (AID 588685;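 active = differentiation response of at least 50%, scaled between solvent and reference control, from cells with both markers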;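 also: compound exposure lasts four days before antibody staining and flow analysis; 0% = DMSO wells and 100% = 5 µM fulvestrant positive control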); conditions: ER-HoxA9 marrow cells, stronger effect = higher value, normalized: vehicle 0, fulvestrant 100
[16] = superoxide lowering in aged yeast cells, pilot screen, validation compound set (AID 2706;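 active = superoxide response below 65% of plate, a cut near 3 SD across the whole screen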;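 also: yeast exposed to compound for one week at 30 degrees C before staining; 100% = mean of all compound wells on the same plate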); conditions: S. cerevisiae aging, superoxide DHE fluorescence; at 10 µM, stronger effect = lower value
[17] = RPL19A-GFP modulators, yeast TOR pathway, confirmation, cell-based, S. cerevisiae, flow cytometry, cherry picks, mother/daughter gates (AID 2270;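 active = GFP response below 50% of the DMSO control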); conditions: S. cerevisiae RPL19A-GFP strain, 3 h, at 10 µM, stronger effect = lower value, 100 = same GFP as DMSO wells
[18] = LAP4-GFP expression modulators in yeast, confirmation, cell-based, cherry picks, flow cytometry, mother/daughter gates (AID 2271;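 active = GFP response above 150% of the DMSO control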;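 also: ratio of sample to DMSO plate mean so 100% equals DMSO level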); conditions: S. cerevisiae LAP4-GFP strain, 3 h, at 10 µM, stronger effect = higher value, 100 means same as DMSO control
[19] = modulators of MEP2-GFP levels in yeast, confirmation, S. cerevisiae, flow cytometry GFP, cherry picks (AID 2272;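 active = GFP response above 150% of the DMSO control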;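 also: ratio of well signal to plate DMSO mean so 100% equals DMSO level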); conditions: S. cerevisiae MEP2-GFP strain, 3 h, at 10 µM, stronger effect = higher value
[20] = modulators of CIT2-GFP expression in yeast, confirmation, S. cerevisiae, GFP fusion, cherry picks, mother/daughter gates (AID 2274;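 active = GFP response above 150% of the DMSO level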); conditions: S. cerevisiae CIT2-GFP strain, flow cytometry, 3 h, at 10 µM, stronger effect = higher value
[21] = measured here: daughter cell gate
[22] = measured here: mother cell gate

Cc1ccc(CSCC(=O)NCCCN2CCOCC2)cc1
percent of DMSO control GFP [1]: 100% (inactive)
GFP response vs DMSO [2]: 96.2% (inactive)
percent response of DMSO control [3]: 95.4% (inactive)
GFP response vs DMSO [4]: 92.7% (inactive)
GFP response, % of DMSO [5]: 96.4% (inactive)
double positive events [6]: 67.8%
vesicle binding response [6]: 243% (inactive)
inhibition [7]: -4.6% (inactive)
aptamer binding inhibition [8]: -4% (inactive)
response [9]: -1.57% (inactive)
inhibition [10]: -6.22% (inactive)
response [11]: 1.78% (inactive)
binding (% of control) [12]: 104% (inactive)
efflux inhibition (fraction of control) [13]: 0.33 (inactive)
inhibition [14]: -6% (inactive)
differentiation response [15]: 3.18% (inactive)

COc1ccc2cc(CCC(C)=O)ccc2c1
percent of DMSO control GFP [1]: 101% (inactive)
GFP response vs DMSO [2]: 103% (inactive)
percent response of DMSO control [3]: 93% (inactive)
GFP response vs DMSO [4]: 101% (inactive)
GFP response, % of DMSO [5]: 85.2% (inactive)
double positive events [6]: 55.4%
vesicle binding response [6]: 150% (inactive)
inhibition [7]: 2.56% (inactive)
superoxide response (% of plate) [16]: 86.7% (inactive)
aptamer binding inhibition [8]: 2% (inactive)
inhibition [10]: -2.69% (inactive)
response [11]: -0.19% (inactive)
binding (% of control) [12]: 108% (inactive)
efflux inhibition (fraction of control) [13]: 0.63 (active)
inhibition [14]: 4% (inactive)
differentiation response [15]: 0% (inactive)

Cn1c(=O)[nH]c(=O)c2c1ncn2CCN1CCOCC1
percent of DMSO control GFP [1]: 103% (inactive)
GFP response vs DMSO [2]: 98.3% (inactive)
percent response of DMSO control [3]: 96.6% (inactive)
GFP response vs DMSO [4]: 82.2% (inactive)
GFP response, % of DMSO [5]: 97.3% (inactive)
double positive events [6]: 63.6%
vesicle binding response [6]: 288% (inactive)
inhibition [7]: -3.57% (inactive)
aptamer binding inhibition [8]: -4% (inactive)
response [9]: -4.41% (inactive)
inhibition [10]: -3.3% (inactive)
response [11]: 0.49% (inactive)
binding (% of control) [12]: 102% (inactive)
efflux inhibition (fraction of control) [13]: 0.08 (inactive)
inhibition [14]: 16% (inactive)
differentiation response [15]: 62.8% (active)

COc1ccc(NC(=O)C2CSC3c4ccccc4C(=O)N23)cc1 (stereo not given)
percent of DMSO control GFP [1]: 101% (inactive)
GFP response vs DMSO [2]: 104% (inactive)
percent response of DMSO control [3]: 96.5% (inactive)
GFP response vs DMSO [4]: 105% (inactive)
GFP response, % of DMSO [5]: 98.8% (inactive)
double positive events [6]: 77.8%
inhibition [7]: 0.25% (inactive)
superoxide response (% of plate) [16]: 99.1% (inactive)
aptamer binding inhibition [8]: 0% (inactive)
response [9]: 7.07% (inactive)
inhibition [10]: -0.6% (inactive)
response [11]: 4.39% (inactive)
binding (% of control) [12]: 98.7% (inactive)
efflux inhibition (fraction of control) [13]: -0.1 (inactive)
inhibition [14]: -2% (inactive)
differentiation response [15]: -0.18% (inactive)

CC(=O)[C@@]1(O)CC[C@H]2[C@@H]3CCC4=CC(=O)CC[C@]4(C)[C@H]3CC[C@@]21C
percent of DMSO control GFP [1]: 92.2% (inactive)
GFP response vs DMSO [2]: 130% (inactive)
percent response of DMSO control [3]: 139% (active)
GFP response vs DMSO [4]: 97.4% (inactive)
GFP response vs DMSO [17]: 104% (inactive)
GFP response vs DMSO [17, 21]: 99.5%
GFP response vs DMSO [17, 22]: 105%
GFP response relative to DMSO [18]: 95% (inactive)
GFP response relative to DMSO ([18]; measured here: daughter cell gate response): 94.1%
GFP response relative to DMSO ([18]; measured here: mother cell gate response): 97.2%
GFP response vs DMSO [19]: 97.8% (inactive)
GFP response, % of DMSO [20]: 100% (inactive)
GFP response, % of DMSO [20, 21]: 99.7%
GFP response, % of DMSO [20, 22]: 101%
double positive events [6]: 53.6%
vesicle binding response [6]: 216% (inactive)
inhibition [7]: -13.9% (inactive)
superoxide response (% of plate) [16]: 104% (inactive)
aptamer binding inhibition [8]: -15% (inactive)
response [9]: -16.3% (inactive)
inhibition [10]: 42.9% (inactive)
response [11]: -8.27% (inactive)
binding (% of control) [12]: 217% (inactive)
efflux inhibition (fraction of control) [13]: 0.27 (inactive)
inhibition [14]: 2% (inactive)
differentiation response [15]: 40.1% (inactive)
